Source: PubChem BioAssay AID588405 (Sanford-Burnham Center for Chemical Genomics, 2011)
About 6,200 (1.7%) of roughly 360,000 compounds were called active.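 How the source made its calls: active means inhibition of at least 50% at 20 µM; inactive means the rest.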 Only a selection was taken, and actives are over-represented in it overall.

Test: Peg3 promoter-driven luciferase inhibitors, primary screen, cell-based, HeLa, luciferase luminescence (AID 588405)
Settings: HeLa PEG-Prom luciferase reporter, overnight, at 20 µM, stronger effect = higher value

Compound	inhibition
CC(C)CNC(=O)C1(C)CCCN1C(=O)CSc1ccccc1 (stereo not given)	-0.74% (inactive)
Cc1ccc(CS(=O)Cc2ccc(C(=O)N3CCOCC3)o2)cc1 (stereo not given)	11.9% (inactive)
CCOc1c(Nc2cccc(Cl)c2)c(=O)c1=O	19% (inactive)
CCOC(=O)c1ccccc1NC(=O)CSc1nc2c(sc(=S)n2CC)c(=O)[nH]1	8.72% (inactive)
CC(C)CN1CCC1(C)C(=O)Nc1ccc(OC(F)F)cc1 (stereo not given)	3.35% (inactive)
O=C(Nc1ccc(F)cc1)Nc1nnc([C@H]2C[C@H](O)[C@@H](CO)O2)s1	-5.07% (inactive)
C#CCOc1ccc(/C=C2/C(=O)ON=C2C)cc1OCC	27.9% (inactive)
CC(C)(C)C(=O)N(Cc1ccccc1)c1ccccn1	-2.77% (inactive)
CCN1CCC2(CC1)N=C(c1ccc(F)cc1)C(=S)N2C(=O)c1ccc(C)cc1	90% (active)
CC(=O)Nc1cc(-c2ccccc2N(C)C)cn2c(-c3ccc(F)c(Cl)c3)cnc12	32% (inactive)
CCOC(=O)C1=C(C)N(C[C@@H]2CC[C@@H](Cc3ccc(-c4ccccc4)cc3)O2)C(=O)NC1c1ccc([N+](=O)[O-])cc1 (stereo not given in full)	15.2% (inactive)
COc1ccc(-c2oc3ncnc(NCCCO)c3c2-c2ccc(OC)cc2)cc1	56.5% (active)
CCc1nc2ccc(C(=O)Nc3cc(-c4ccccc4)ccc3OC)cn2c1N(CC)CC(=O)N(C)C	-22.1% (inactive)
CCCc1nc(NCc2ccc3c(c2)OCO3)c2nnn(Cc3ccccc3Cl)c2n1	1.34% (inactive)
CCN(CC)C(=O)CC(c1ccc2c(c1)OCO2)c1c(OC)cc(OC)c2c(-c3ccccc3)cc(=O)oc12 (stereo not given)	7.97% (inactive)
CC(C)c1cccc(C(C)C)c1Nc1cn[nH]c1	9.45% (inactive)
COc1cc(F)ccc1-c1cc(C(=O)NCC2CCCCC2)[nH]n1	-33.4% (inactive)
CC(=O)Nc1cc(-c2ccc(N3CCN(C)CC3)cc2)cn2c(-c3ccc(F)cc3)cnc12	-24.9% (inactive)
COc1ccc(CC(N)c2csc(NC(=O)Cc3ccccc3)n2)cc1 (stereo not given)	49.7% (inactive)
COc1ccc(NS(=O)(=O)c2cc3c(cc2C)N(C(C)=O)CCO3)cc1	9.24% (inactive)
CC(C)OCCCNC(=O)CN1C(=O)/C(=C/c2ccccc2F)Oc2ccccc21	4.52% (inactive)
COc1ccccc1N(CCOc1ccccc1)S(=O)(=O)c1ccccc1	18.4% (inactive)

Compound	inhibition
CC(C)Cc1ccc(-c2cc3nc(NCc4cccc(Cl)c4)ccn3n2)cc1	-178% (inactive)
CC1CCCCC1NC(=O)/C(C#N)=C/C=C/c1ccccc1[N+](=O)[O-] (stereo not given)	111% (active)
CCc1ccc(CNC(=O)C2CC(=O)N(CCc3ccc(C)cc3)C2)cc1 (stereo not given)	7.77% (inactive)
CCOC(=O)C(=Cc1ccccc1)C(=O)c1ccccc1	103% (active)
CCc1ccc2nc(N(CCCN(C)C)C(=O)c3ccc4c(c3)OCCO4)sc2c1	76% (active)
Cc1ccc(COc2ccc(C(=O)NN)cc2)cc1	-58.5% (inactive)
CC1C(C)N(C(=O)CCl)c2ccccc2N1C(=O)CCl (stereo not given)	99.2% (active)
O=C(O)Cc1ccc(NCc2ccccc2Cl)cc1	-84.7% (inactive)
CC(=O)N1CC(C)c2scc(C)[n+]2-c2ccccc21 (stereo not given)	5.89% (inactive)
CCOC(=O)c1c(C)[nH]c2c1-c1ccccc1C(=O)C2=O	108% (active)
COc1cc([N+](=O)[O-])ccc1NC(=O)COC(=O)CCOc1ccc(C)cc1	51.2% (active)
CCN(CC)CCNC(=O)c1sc2ncn(CC(=O)Nc3ccc(C)c(Cl)c3)c(=O)c2c1C	87.1% (active)
Cc1nc2ccccc2nc(C)c1=NOCc1ccc(Cl)cc1Cl	29.6% (inactive)
Cc1ccc(O)c(/C=N/NC(=O)COc2ccc3c(C)cc(=O)oc3c2)c1	66.5% (active)
Cc1ccc2sc(N(CCN(C)C)C(=O)/C=C/c3cccs3)nc2c1C	19.8% (inactive)
COc1ccc(C(CC(=O)Nc2ccc(C)cc2)NC(=O)C(F)(F)F)cc1 (stereo not given)	3.66% (inactive)
CCCCC(=O)N(C)c1c(CC)nc2c(OCc3ccc(S(C)(=O)=O)cc3)cccn12	-0.29% (inactive)
CC1(C(=O)NS(=O)(=O)Cc2cccc(Cl)c2)CCN1C(=O)Cc1ccc(Cl)cc1Cl (stereo not given)	-1.37% (inactive)
NC(=O)COC(=O)c1cc(S(=O)(=O)N2CCN(c3ccccc3)CC2)ccc1Cl	-0.58% (inactive)
CCS(=O)(=O)N1CCC(N2CCN(c3ccccc3)CC2)CC1	52% (active)
CCCN(c1ccc(C)cc1)c1nc(=O)c2cccnc2s1	8.6% (inactive)
CCCc1nc2c3ccccc3ccn2c1Cc1ccccc1C(F)(F)F	-16% (inactive)

Compound	inhibition
CCOC(=O)Nc1sc(C(=O)N(C)C)c(C)c1C(=O)OCC	16.3% (inactive)
Cc1ccc(Sc2ccc(NC(=O)c3ccc(F)cc3)cc2C#N)cc1	-1.6% (inactive)
CC1(C(=O)NS(=O)(=O)c2ccccc2)CCN1C(=O)c1ccccc1 (stereo not given)	8.86% (inactive)
O=C(c1snnc1-c1ccccc1)N1CCOCC1	11.7% (inactive)
O=C(Nc1ccc(OCCO)cc1)c1csc([C@H]2C[C@H](O)[C@@H](CO)O2)n1	14.9% (inactive)
CS(=O)(=O)/C(C#N)=C/c1cccn1S(=O)(=O)c1ccc([N+](=O)[O-])cc1	-17.4% (inactive)
CN(C)S(=O)(=O)N1CCN(c2ccc([N+](=O)[O-])cc2)CC1	14.5% (inactive)
Cc1ccc(S(=O)(=O)CCC(=O)Nc2nnc(CC(C)C)s2)cc1	10.6% (inactive)
Cc1ccc(NC(=O)[C@H](Cc2ccccc2)NC(=O)CC[C@H]2O[C@@H](n3ccc(=O)[nH]c3=O)[C@H](O)[C@@H]2O)cc1C	4.14% (inactive)
COc1ccc(/C=C/C(=O)c2c(O)cc(OC)cc2OC)cc1	-132% (inactive)
O=C(COC(=O)c1ccc(O)cc1O)NC(=O)c1ccccc1	19.7% (inactive)
COc1ccc(-c2cc(C(=O)N(C)CC(=O)Nc3ccccc3Cl)c3ccccc3n2)cc1OC	43.6% (inactive)
Cc1coc2c1c(C)cc1oc(=O)c(CC(=O)NCC(=O)N[C@H](C(=O)O)C(C)C)c(C)c12	-3.37% (inactive)
CC(C)(C)c1ccc(S(=O)(=O)NC(=O)C2(C)CCN2C(=O)CC2CC2)cc1 (stereo not given)	-3.67% (inactive)
c1cc(-c2ccc3[nH]ccc3c2)n2ccnc2c1	-57.5% (inactive)
O=C(CC1Oc2ccccc2NC1=O)NCCCN1CCN(Cc2ccccc2)CC1 (stereo not given)	1.93% (inactive)
COc1ccc(-c2cc(C(F)(F)F)nc(S(C)(=O)=O)n2)cc1OC	104% (active)
CC1(C(=O)Nc2cccnc2)Cc2c(-c3ccccc3)ccnc2O1 (stereo not given)	13.4% (inactive)
O=C(CNC(=O)Cc1ccccc1)N=Nc1c(O)[nH]c2ccc(Br)cc12	-7.31% (inactive)
COc1ccc(CN(C(=O)CSc2nnc(-c3ccc(OC)c(OC)c3)o2)c2ccc(F)cc2)cc1	30.6% (inactive)
CCOC(=O)CCCNC(=O)CN1C(=O)NC(CCc2ccccc2)C1=O (stereo not given)	1.97% (inactive)
CC1(Cc2ccccc2C#N)C(=O)Nc2ccc(-c3ccc4[nH]ccc4c3)cc21 (stereo not given)	14.4% (inactive)

Compound	inhibition
O=C(NCc1cccnc1)c1cc(C2CCCCN2C(=O)CCc2ccccc2)on1 (stereo not given)	-5.2% (inactive)
O=C(c1ccccc1)N1CCN(c2cc(-c3ccccc3)nc3cc(-c4cccc(Cl)c4)nn23)CC1	16.8% (inactive)
O=C(CSc1cccc2cccnc12)N/N=C/c1cccnc1	74.3% (active)
O=C(Nc1ccc2c(c1)OCCO2)C(C1CC1)N1CCC(Cc2ccccc2)CC1 (stereo not given)	-10.2% (inactive)
Cc1cc2oc3ccc(NCCC4CCCN4C)cc3c(=O)c2cc1C (stereo not given)	103% (active)
Cc1cc(Cl)ccc1-c1nc(NCCN(C)C)nc2ccsc12	5.65% (inactive)
COCc1c(C(=O)N/N=C\c2cccnc2)nnn1-c1nonc1N	10.8% (inactive)
Cc1ccc(Cc2cnc(NC(=O)/C(C#N)=C/c3ccc(-c4cccc([N+](=O)[O-])c4)o3)s2)cc1	71.1% (active)
O=C1NCC(c2ccccc2)(c2ccccc2)C(=O)N1	-0.6% (inactive)
CCOC(=O)/C=C/C(=O)OCC(=O)NC(c1ccccc1)c1ccccc1	66.3% (active)
O=C(C[C@H]1C[C@H](C(=O)N2CCOCC2)[C@@]2(CCC3CCCC3)c3[nH]c4ccc(Cl)cc4c3CCN2C1=O)NCc1ccco1	61.1% (active)
COc1ccc(-c2[nH]ncc2/C=N/NC(=O)c2cc(Br)ccc2O)c(OC)c1	5.43% (inactive)
Cc1cc(-c2n[nH]c(=S)n2/N=C/C(Br)=C/c2ccccc2)n[nH]1	101% (active)
COc1ccc(-c2n[nH]c3c2CN(C(=O)c2ccc(F)cc2)CC3)cc1	-4.89% (inactive)
COC(=O)Cc1cnc(NC(=O)CSc2nc(C(C)C)cc(=O)[nH]2)s1	1.1% (inactive)
Nc1nc2c(ncn2[C@@H]2O[C@H](CNCc3ccc(OCCCN4CCOCC4)cc3)[C@@H](O)[C@H]2O)c(=O)[nH]1	-2.38% (inactive)
CC(=O)c1ccc(Nc2nc(C(N)c3ccccc3Cl)cs2)cc1 (stereo not given)	-22.8% (inactive)
c1ccc2cc3c(NCCN4CCOCC4)ccnc3cc2c1	69.5% (active)
CN(Cc1ccccc1)C(=O)c1cccc(C(=O)N(C)Cc2ccccc2)c1	8.74% (inactive)
